Measurements taken from PMC7862700, “An all-to-all approach to the identification of sequence-specific readers for epigenetic DNA modifications on cytosine”.

Tests used:
Experiment in all cases: DAPPL (digital affinity profiling via proximity ligation, sequencing); 10 mM Tris-HCl pH 7.5, 50 mM NaCl, 1 mM DTT, 4% glycerol, room temperature, 30 min; GST-TFs on glutathione beads, 16-mer random dsDNA library, 0.1% formaldehyde crosslink after washing; high values mean tight binding
Conditions in all cases: protein: recombinant; tags: N-terminal GST; dsDNA, one strand shown
FLI1 = target: T1, FLI1 (Homo sapiens, UniProt Q01543 1-452)
T1 sequence: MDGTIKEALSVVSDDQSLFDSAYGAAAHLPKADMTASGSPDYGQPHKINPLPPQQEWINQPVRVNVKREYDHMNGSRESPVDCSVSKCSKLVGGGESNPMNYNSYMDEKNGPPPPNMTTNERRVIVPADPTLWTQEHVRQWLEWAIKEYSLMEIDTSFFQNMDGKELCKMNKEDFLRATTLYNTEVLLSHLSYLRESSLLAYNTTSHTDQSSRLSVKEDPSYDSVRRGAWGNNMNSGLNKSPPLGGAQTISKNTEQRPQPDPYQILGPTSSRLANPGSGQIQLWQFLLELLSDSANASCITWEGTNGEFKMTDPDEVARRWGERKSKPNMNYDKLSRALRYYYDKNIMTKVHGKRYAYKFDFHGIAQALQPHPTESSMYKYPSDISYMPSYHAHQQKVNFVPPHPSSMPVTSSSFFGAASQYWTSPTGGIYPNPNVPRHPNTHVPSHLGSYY
Method in brief: (§1)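 Binding signal is each hexamer's read frequency for a factor divided by its frequency in the tag-only sample. The factors were GST-fused human transcription factors from yeast, captured on glutathione beads, DNA-barcoded and pooled with that sample. Pools were incubated with 200 nmole of a random double-stranded 16-mer DNA library in Tris/NaCl/DTT/glycerol buffer at room temperature for 30 min, then washed, crosslinked with 0.1% formaldehyde, proximity-ligated with BsaI/T4 ligase (1 h, 37 °C), PCR-amplified and sequenced on an Illumina NextSeq500.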

ELK1 = target: T2, ELK1 (Homo sapiens, UniProt P19419 1-428)
T2 sequence: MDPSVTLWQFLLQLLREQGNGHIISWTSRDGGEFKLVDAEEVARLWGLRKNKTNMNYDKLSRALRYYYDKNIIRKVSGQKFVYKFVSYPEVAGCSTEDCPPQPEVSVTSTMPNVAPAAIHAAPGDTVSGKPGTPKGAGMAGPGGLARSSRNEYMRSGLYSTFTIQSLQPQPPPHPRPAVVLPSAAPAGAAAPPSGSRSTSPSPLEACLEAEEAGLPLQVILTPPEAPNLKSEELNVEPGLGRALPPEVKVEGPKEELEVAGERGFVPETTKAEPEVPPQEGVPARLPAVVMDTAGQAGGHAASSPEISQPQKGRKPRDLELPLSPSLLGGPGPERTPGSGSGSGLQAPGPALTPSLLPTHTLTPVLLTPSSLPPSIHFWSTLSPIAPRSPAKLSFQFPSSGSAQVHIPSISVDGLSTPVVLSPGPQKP
Method in brief: as §1

GABPA = target: T3, GABPA (Homo sapiens, UniProt Q06546 1-454)
T3 sequence: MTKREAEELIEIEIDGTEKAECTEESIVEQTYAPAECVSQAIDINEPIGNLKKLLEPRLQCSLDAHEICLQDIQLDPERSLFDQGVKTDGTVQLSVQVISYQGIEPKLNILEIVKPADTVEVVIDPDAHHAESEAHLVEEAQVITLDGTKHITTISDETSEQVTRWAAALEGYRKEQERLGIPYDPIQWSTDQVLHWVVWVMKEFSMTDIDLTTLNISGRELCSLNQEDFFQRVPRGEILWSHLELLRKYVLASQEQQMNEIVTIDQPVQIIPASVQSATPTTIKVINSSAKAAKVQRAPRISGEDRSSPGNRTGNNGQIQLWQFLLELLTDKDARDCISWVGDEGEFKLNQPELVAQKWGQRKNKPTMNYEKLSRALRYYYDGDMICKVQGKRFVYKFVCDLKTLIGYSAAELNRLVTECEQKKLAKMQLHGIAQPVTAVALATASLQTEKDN
Method in brief: as §1

ERG = target: T4, ERG (Homo sapiens, UniProt P11308 1-479)
T4 sequence: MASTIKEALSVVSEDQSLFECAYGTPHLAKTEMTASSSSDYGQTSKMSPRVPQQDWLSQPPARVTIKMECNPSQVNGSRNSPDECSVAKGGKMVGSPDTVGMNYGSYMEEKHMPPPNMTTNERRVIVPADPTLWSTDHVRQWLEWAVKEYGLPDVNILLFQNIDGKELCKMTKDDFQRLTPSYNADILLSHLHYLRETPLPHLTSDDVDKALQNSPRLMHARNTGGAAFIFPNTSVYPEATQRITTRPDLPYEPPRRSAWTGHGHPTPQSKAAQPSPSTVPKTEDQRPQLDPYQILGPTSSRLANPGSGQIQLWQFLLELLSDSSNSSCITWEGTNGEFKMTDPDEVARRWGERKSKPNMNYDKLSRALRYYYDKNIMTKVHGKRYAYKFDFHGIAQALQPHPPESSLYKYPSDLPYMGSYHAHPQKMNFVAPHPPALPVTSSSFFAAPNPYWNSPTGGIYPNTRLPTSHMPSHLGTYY
Method in brief: as §1

ELF1 = ELF1 (Homo sapiens, UniProt P32519 1-619)
Sequence of ELF1 (P32519 whole entry): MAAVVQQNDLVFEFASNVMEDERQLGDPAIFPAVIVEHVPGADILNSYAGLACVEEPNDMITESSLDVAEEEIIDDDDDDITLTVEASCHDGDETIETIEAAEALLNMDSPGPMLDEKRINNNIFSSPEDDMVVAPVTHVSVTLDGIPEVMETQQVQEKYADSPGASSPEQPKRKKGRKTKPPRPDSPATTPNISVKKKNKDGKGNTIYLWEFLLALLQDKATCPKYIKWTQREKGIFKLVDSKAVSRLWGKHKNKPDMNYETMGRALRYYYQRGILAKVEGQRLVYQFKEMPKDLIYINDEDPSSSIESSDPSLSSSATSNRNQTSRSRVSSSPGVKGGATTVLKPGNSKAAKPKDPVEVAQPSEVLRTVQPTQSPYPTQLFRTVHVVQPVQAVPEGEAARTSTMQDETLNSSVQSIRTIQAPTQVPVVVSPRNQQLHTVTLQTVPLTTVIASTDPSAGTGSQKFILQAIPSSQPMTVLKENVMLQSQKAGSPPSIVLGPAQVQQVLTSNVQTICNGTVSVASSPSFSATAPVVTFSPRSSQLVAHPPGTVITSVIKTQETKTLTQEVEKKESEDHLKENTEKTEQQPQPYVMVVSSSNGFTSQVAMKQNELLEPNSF
Method in brief: as §1

EHF = target: T5, EHF (Homo sapiens, UniProt Q9NZC4 1-300)
T5 sequence: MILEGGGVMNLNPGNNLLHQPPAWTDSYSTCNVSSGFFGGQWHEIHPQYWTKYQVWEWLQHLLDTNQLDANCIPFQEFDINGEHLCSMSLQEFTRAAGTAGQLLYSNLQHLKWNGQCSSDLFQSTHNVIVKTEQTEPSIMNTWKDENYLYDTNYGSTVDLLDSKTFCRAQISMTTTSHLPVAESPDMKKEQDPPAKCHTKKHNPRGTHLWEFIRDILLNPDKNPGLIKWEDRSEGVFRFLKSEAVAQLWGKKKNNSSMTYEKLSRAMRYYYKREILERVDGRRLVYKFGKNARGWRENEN
Method in brief: as §1

SPI1 = SPI1 (Homo sapiens, UniProt P17947 1-270)
Method in brief: as §1

SPIB = SPIB (Homo sapiens, UniProt Q01892 1-262)
Sequence of SPIB (Q01892 whole entry): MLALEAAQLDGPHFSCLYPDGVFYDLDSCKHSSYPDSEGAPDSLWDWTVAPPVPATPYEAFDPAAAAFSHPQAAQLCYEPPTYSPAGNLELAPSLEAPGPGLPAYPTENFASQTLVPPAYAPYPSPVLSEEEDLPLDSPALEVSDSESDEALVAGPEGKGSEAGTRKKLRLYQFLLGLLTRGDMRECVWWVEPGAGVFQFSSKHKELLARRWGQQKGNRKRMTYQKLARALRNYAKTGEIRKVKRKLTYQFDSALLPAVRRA
Method in brief: as §1

ELK3 = target: T6, ELK3 (Homo sapiens, UniProt P41970 1-407)
T6 sequence: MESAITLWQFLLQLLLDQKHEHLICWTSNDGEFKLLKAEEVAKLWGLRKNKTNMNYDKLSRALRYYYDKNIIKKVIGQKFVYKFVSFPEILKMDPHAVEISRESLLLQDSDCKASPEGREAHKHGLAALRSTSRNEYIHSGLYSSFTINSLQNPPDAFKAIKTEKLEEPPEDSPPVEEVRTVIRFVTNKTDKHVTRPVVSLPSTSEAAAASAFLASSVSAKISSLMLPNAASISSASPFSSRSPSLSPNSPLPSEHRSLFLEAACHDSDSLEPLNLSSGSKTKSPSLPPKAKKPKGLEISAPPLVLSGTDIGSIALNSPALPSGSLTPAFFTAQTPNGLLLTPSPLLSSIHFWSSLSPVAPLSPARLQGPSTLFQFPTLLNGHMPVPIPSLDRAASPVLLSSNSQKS
Method in brief: as §1

Row | Sequence | binding signal (FLI1) | binding signal (ELK1) | binding signal (GABPA) | binding signal (ERG) | binding signal (ELF1) | binding signal (EHF) | binding signal (SPI1) | binding signal (SPIB) | binding signal (ELK3)
1 | GAATTC | 1.41 fold enrichment (6-mer frequency, TF over GST control) | 1.29 fold enrichment (6-mer frequency, TF over GST control) | 1.31 fold enrichment (6-mer frequency, TF over GST control) | 1.36 fold enrichment (6-mer frequency, TF over GST control) | 1.31 fold enrichment (6-mer frequency, TF over GST control) | 1.43 fold enrichment (6-mer frequency, TF over GST control) | 1.43 fold enrichment (6-mer frequency, TF over GST control) | 1.38 fold enrichment (6-mer frequency, TF over GST control) | 1.38 fold enrichment (6-mer frequency, TF over GST control)
2 | CCGACA | 1.2 fold enrichment (6-mer frequency, TF over GST control) | 1.18 fold enrichment (6-mer frequency, TF over GST control) | 1.11 fold enrichment (6-mer frequency, TF over GST control) | 1.29 fold enrichment (6-mer frequency, TF over GST control) | 1.27 fold enrichment (6-mer frequency, TF over GST control) | 1.21 fold enrichment (6-mer frequency, TF over GST control) | 1.24 fold enrichment (6-mer frequency, TF over GST control) | 1.25 fold enrichment (6-mer frequency, TF over GST control) | 1.16 fold enrichment (6-mer frequency, TF over GST control)
3 | GAATAT | 1.08 fold enrichment (6-mer frequency, TF over GST control) | 1.08 fold enrichment (6-mer frequency, TF over GST control) | 1.11 fold enrichment (6-mer frequency, TF over GST control) | 1.04 fold enrichment (6-mer frequency, TF over GST control) | 1.12 fold enrichment (6-mer frequency, TF over GST control) | 1.04 fold enrichment (6-mer frequency, TF over GST control) | 1.08 fold enrichment (6-mer frequency, TF over GST control) | 1.01 fold enrichment (6-mer frequency, TF over GST control) | 1.12 fold enrichment (6-mer frequency, TF over GST control)
4 | CACCTT | 1.36 fold enrichment (6-mer frequency, TF over GST control) | 1.28 fold enrichment (6-mer frequency, TF over GST control) | 1.22 fold enrichment (6-mer frequency, TF over GST control) | 1.26 fold enrichment (6-mer frequency, TF over GST control) | 1.24 fold enrichment (6-mer frequency, TF over GST control) | 1.34 fold enrichment (6-mer frequency, TF over GST control) | 1.25 fold enrichment (6-mer frequency, TF over GST control) | 1.18 fold enrichment (6-mer frequency, TF over GST control) | 1.26 fold enrichment (6-mer frequency, TF over GST control)
5 | CGTCAA | 1.2 fold enrichment (6-mer frequency, TF over GST control) | 1.15 fold enrichment (6-mer frequency, TF over GST control) | 1.19 fold enrichment (6-mer frequency, TF over GST control) | 1.11 fold enrichment (6-mer frequency, TF over GST control) | 1.11 fold enrichment (6-mer frequency, TF over GST control) | 1.12 fold enrichment (6-mer frequency, TF over GST control) | 1.01 fold enrichment (6-mer frequency, TF over GST control) | 1.27 fold enrichment (6-mer frequency, TF over GST control) | 1.06 fold enrichment (6-mer frequency, TF over GST control)
6 | TGCACA | 1.18 fold enrichment (6-mer frequency, TF over GST control) | 1.18 fold enrichment (6-mer frequency, TF over GST control) | 1.03 fold enrichment (6-mer frequency, TF over GST control) | 1.09 fold enrichment (6-mer frequency, TF over GST control) | 1.1 fold enrichment (6-mer frequency, TF over GST control) | 1.02 fold enrichment (6-mer frequency, TF over GST control) | 1.05 fold enrichment (6-mer frequency, TF over GST control) | 1.13 fold enrichment (6-mer frequency, TF over GST control) | 1.2 fold enrichment (6-mer frequency, TF over GST control)
7 | TCCCGC | 1.48 fold enrichment (6-mer frequency, TF over GST control) | 1.53 fold enrichment (6-mer frequency, TF over GST control) | 1.4 fold enrichment (6-mer frequency, TF over GST control) | 1.42 fold enrichment (6-mer frequency, TF over GST control) | 1.47 fold enrichment (6-mer frequency, TF over GST control) | 1.52 fold enrichment (6-mer frequency, TF over GST control) | 1.37 fold enrichment (6-mer frequency, TF over GST control) | 1.48 fold enrichment (6-mer frequency, TF over GST control) | 1.46 fold enrichment (6-mer frequency, TF over GST control)
